aSyn UTR act: Activators via SNCA 5'UTR binding, MLPCN. AID 1814, 2009. hit rate 7.1% among 300,000. alpha-synuclein 5'UTR reporter, activators screen. activity score, % (tested at 7.5 µM), hits read low; in the data active means activity score below about -60%
* hit, by the source's call. The list is a sample of the results.

SMILES | aSyn UTR act
CN=c1scc(-c2ccccc2Br)n1/N=C/c1ccc[nH]1 | 64
CC(=O)NC(CC(=O)Nc1ccc2c(c1)OCCO2)c1ccccc1 (configuration not stated) | -77*
Cc1ccc(Cl)c(OCC(=O)Nc2cccnc2)c1 | -116*
COc1cccc(/C=N/NC(=O)c2cc3c(OC)cccc3[nH]2)c1O | 86
CCCNC(=O)c1cc(Cl)c(NC(=O)C2=CSCCO2)cc1OC | -136*
COc1ccc(C(=O)COC(=O)c2cccnc2Cl)c(OC)c1 | -144*
CC(=O)c1sc(NC(=O)c2ccccc2C)nc1C | -88*
C#CC(=O)N(c1ccc(OC)cc1OC)C(C(=O)NC1CCCC1)c1cccs1 (configuration not stated) | 92
O=c1[nH]c2ccccc2nc1-c1ccccc1 | -73*
COc1ccc(CNC(=O)c2cc(C3CC3)on2)cc1 | -106*
CNc1ncc(C(=O)c2ccc(Cl)cc2)s1 | -124*
CNC(C)C#Cc1ccc2c(=O)c3cc(C)c(C)cc3oc2c1 (configuration not stated) | -227*
Cc1ccc(C(=O)/C=C\C(=O)c2ccc(C)cc2)cc1 | -63*
c1ccc(-n2cnc3cc(NCc4ccco4)ccc32)cc1 | -161*
Cn1c(=O)c(C(=O)NCC2CCCO2)c(O)c2ccccc21 (configuration not stated) | -67*
CSC(=S)N/N=C/c1ccc(N(C)C)cc1 | -96*
Cc1cc(N)c2cc(NC(=O)/C=C/c3ccccc3Cl)ccc2n1 | 107
CCOC(=O)C1CCN(C(=O)c2cc3c(ccc4ccccc43)o2)CC1 | -115*
O=C(Nc1nc2c(s1)CCc1ccccc1-2)c1ccco1 | -140*
CC(C)c1ccc(OCC(=O)N2CCCCCC2)c(Br)c1 | -132*
Cc1cccc(NC(=O)c2cnc3sccn3c2=O)c1C | -124*
Nn1c(-c2cccs2)nc2sc3c(c2c1=O)CCCC3 | -149*
O=C(Nc1ccc([N+](=O)[O-])cc1)c1cc(Cl)sc1Cl | -76*
O=c1c(Cl)c(O)c2cccc3c4ccccc4n1c23 | -64*
CN1C(=O)/C(=C2\SC(=S)N(CCCCCC(=O)O)C2=O)c2ccccc21 | -67*
SMILES | aSyn UTR act
Oc1ccccc1-c1nnc(-c2ccc(C(F)(F)F)cc2)o1 | -126*
CCOC(=O)Cc1csc(NC(=O)c2ccc(Cl)s2)n1 | -119*
Cc1ccc(-c2nc(CS(=O)(=O)CC(=O)NC3CCC(C)CC3)c(C)o2)cc1 (configuration not stated) | -102*
O=[N+]([O-])c1ccc(-c2nc(-c3ccncc3)no2)cc1 | -74*
O=C(N/N=C/c1ccc2c(c1)OCO2)c1ccc(Br)o1 | -250*
CCCNC(=O)c1cccc(COc2ccccc2OC)c1 | -107*
COc1ccc(C2CC(c3ccc(C)o3)=NN2C(C)=O)cc1 (configuration not stated) | -128*
CC(C#Cc1ccc2c(c1)COc1c3ccccc3nn1-2)OC(C)(C)C (configuration not stated) | -114*
Cc1ccnc(NC(=O)c2ccc(S(=O)(=O)N3CCC(C)CC3)cc2)c1 | -118*
CCn1cnc2sc(C(=O)Nc3ccc4c(c3)OCO4)c(C)c2c1=O | -145*
CC1(C)CC(=O)C(C(=O)/C=C/c2ccco2)C(=O)C1 | -73*
Cc1cc(C(=O)Nc2sc(C)c(C)c2C#N)c(C)o1 | -65*
Cc1cc(N(CCO)CCO)ccc1N=Nc1cc(F)ccc1F | -137*
Cc1ccc(C(=O)OCC(=O)c2c[nH]c3ccccc23)cc1NC(=O)c1ccco1 | -70*
Cc1csc(NC(=O)c2cccc(C)c2C)n1 | -155*
COCCCN(C(C)=O)c1nc(-c2ccccc2)cs1 | -146*
COc1ccc(/C=C2\SC(=S)N(Cc3cccnc3)C2=O)cc1C | -127*
Cc1cccc(-n2ncc3c(NCc4ccco4)ncnc32)c1 | -549*
Cc1csc2nc(CCNS(=O)(=O)c3cccs3)cn12 | -141*
COc1ccc(-c2ccc(-c3noc(C(C)C)n3)c(OC)n2)cc1 | -96*
Cc1ccccc1N=C1Nc2ccccc2CS1 | -134*
Cc1ccc(NC(=O)c2ccc([N+](=O)[O-])o2)c(C)c1 | -74*
O=C(CC(Nc1ccccc1Cl)C(=O)O)c1ccccc1 (configuration not stated) | -94*
CCCCCOC(=O)c1[nH]c2c(c1C)C(=O)C(C(=O)OC)C(C)C2 (configuration not stated) | -73*
O=C(Nc1nnc(Cc2ccccc2F)s1)Nc1ccccc1F | -99*
SMILES | aSyn UTR act
COC(=O)Nc1nnc(-c2ccc(OC)cc2)s1 | -76*
O=C(N/N=C/C(Br)=C\c1ccccc1)c1ccco1 | -226*
O=C(COc1ccc(Br)cc1Cl)NC(=O)Nc1ccc2c(c1)OCCO2 | -72*
COc1ccc(C)cc1-n1nnnc1SCc1nc2ccccc2s1 | -148*
COc1ccc(/C=N/Nc2nnc(Cc3ccccc3)c(=O)[nH]2)cc1OC | -67*
CC(C)NC(=O)c1nc2ccccc2s1 | -84*
Cc1ccc(C(=O)NCCOc2ccc(Cl)cc2)cc1 | -88*
COc1ccc(/C(C)=N/Nc2cccc(C(=O)O)c2)cc1OC | -113*
COc1ccc(/C=C2\CCC(C3CCCC3)C2=O)cc1OC (configuration not stated) | -75*
CCCOc1ccc(-c2nnc(-c3ccncc3)o2)cc1 | -80*
CCN1CCN(c2ccc(NC(=O)c3ccco3)cc2Cl)CC1 | -112*
O=[N+]([O-])c1ccc2cn(-c3ccccc3)nc2c1 | -200*
COc1nc(-c2ccccc2)nnc1-c1ccccc1 | -124*
O=c1cc(-c2ccccc2)oc2ccc(O)cc12 | -90*
CCCn1c(CNc2ccccc2O)nc2ccccc21 | -84*
CSc1cccc(NCc2ccc([N+](=O)[O-])cc2)c1 | -63*
COc1ccc(-c2nc3c4ccccc4ccn3c2CN2CCOCC2)cc1OC | -95*
O=C(NC1CCCCC1)c1cc(-c2cccc(Cl)c2)on1 | -235*
COc1cc(OC)cc(C(=O)Nc2ccccc2C(=O)N2CCCC2)c1 | -123*
COc1ccc(C(=O)COc2ccc(F)cc2)c(O)c1 | -119*
O=C1CCCN1CCC(=O)N1CCCC(CO)(Cc2ccccc2)C1 (configuration not stated) | -98*
CCc1ccc2[nH]c(=O)c(CN(Cc3nnnn3C3CCCC3)C3CCCCC3)cc2c1 | -70*
COc1nc(Nc2ccc(C(C)C)cc2)nc(OC)n1 | -111*
CNc1oc(-c2ccc(OCc3ccccc3)cc2)nc1C#N | -96*
Cc1nc(N)sc1-c1csc(Nc2cccc(O)c2)n1 | -79*
SMILES | aSyn UTR act
Cc1ccc(S(=O)(=O)CCC(=O)N(CCN2CCOCC2)c2nc3ccccc3s2)cc1 | -75*
COc1cc(/C=C/C(=O)CC(=O)/C=C/c2ccc(O)c(OC)c2)ccc1O | -85*
Cc1ccccc1Nc1c(-c2ccccn2)nc2ccccn12 | 64
C/C(=C\C(=O)c1ccccc1)Nc1ccc(N2CCOCC2)cc1 | -63*
O=c1c2ccccc2nnn1COc1ccc(Cl)cc1Br | -154*
CC1Cc2cc(-c3csc(N)n3)ccc2O1 (configuration not stated) | -95*
S=C(c1ccc(-c2ccc(Cl)c(Cl)c2)o1)N1CCOCC1 | -155*
O=Cc1ccc(OCc2ccc3c(c2)OCO3)cc1 | -77*
O=C(NNC(=S)Nc1ccccc1Cl)c1ccccc1 | -98*
O=C(c1ccc(-c2ccc(Cl)cc2Cl)o1)N1CCOCC1 | -104*
Cc1ccc(S(=O)(=O)CCC(=O)N(CCCN2CCOCC2)c2nc3ccccc3s2)cc1 | -119*
Cc1c(Br)c(O)c(Br)c(O)c1/C=N/n1c(-c2ccccc2)n[nH]c1=S | 62

Screens from PubChem.
